Source: PubChem BioAssay (The Scripps Research Institute Molecular Screening Center)
Hits are enriched below; roughly 3.3% of the tested compounds scored in any of these assays.
TLR4-MyD88 BLA: inhibitors of TLR4-MyD88 association in cells, primary screen, cell-based, HeLa CL3-4, BLA complementation, FRET ratio; Toll-like receptor 4 (Homo sapiens) + Myeloid differentiation primary response protein …; HeLa CL3-4 TLR4/MyD88 BLA complementation; inhibition, % at 8.4 µM; hit rate 0.18% among 200,000; AID 861, 2007; in the data active = inhibition above about 25%;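 also: 0% = vehicle and 100% = reference inhibitor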
Target sequence (O00206 whole entry, looked up): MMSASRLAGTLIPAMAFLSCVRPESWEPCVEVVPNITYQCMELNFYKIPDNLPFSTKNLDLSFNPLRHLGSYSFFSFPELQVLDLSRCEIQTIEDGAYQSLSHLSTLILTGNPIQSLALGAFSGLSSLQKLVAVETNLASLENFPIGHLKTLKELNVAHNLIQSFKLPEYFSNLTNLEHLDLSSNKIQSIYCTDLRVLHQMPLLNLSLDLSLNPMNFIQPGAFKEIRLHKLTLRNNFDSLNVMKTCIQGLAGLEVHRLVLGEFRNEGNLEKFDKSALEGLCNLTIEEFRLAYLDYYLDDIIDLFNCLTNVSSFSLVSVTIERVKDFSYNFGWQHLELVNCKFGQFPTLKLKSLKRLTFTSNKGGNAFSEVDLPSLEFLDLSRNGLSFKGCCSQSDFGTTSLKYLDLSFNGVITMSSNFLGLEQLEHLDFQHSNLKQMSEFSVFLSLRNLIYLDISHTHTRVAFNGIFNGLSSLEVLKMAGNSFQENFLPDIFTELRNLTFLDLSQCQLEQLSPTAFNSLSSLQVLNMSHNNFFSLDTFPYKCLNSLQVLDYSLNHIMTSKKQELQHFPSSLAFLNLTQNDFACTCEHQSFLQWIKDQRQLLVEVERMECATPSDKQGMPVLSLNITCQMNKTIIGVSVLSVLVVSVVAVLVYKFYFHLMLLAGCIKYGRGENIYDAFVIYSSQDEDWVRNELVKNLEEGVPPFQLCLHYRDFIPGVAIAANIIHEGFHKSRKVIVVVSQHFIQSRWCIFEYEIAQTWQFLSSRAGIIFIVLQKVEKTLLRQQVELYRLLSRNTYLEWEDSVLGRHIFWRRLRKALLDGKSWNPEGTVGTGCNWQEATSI
Target sequence (Q99836 whole entry, looked up): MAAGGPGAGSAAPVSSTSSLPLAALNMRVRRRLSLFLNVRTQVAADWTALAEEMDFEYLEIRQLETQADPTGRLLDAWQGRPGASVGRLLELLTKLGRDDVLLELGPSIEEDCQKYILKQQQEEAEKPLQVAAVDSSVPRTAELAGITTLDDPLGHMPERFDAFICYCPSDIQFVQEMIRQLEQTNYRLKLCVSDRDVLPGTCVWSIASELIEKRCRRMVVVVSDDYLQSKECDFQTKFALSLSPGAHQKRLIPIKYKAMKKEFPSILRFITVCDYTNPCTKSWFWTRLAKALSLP
TLR9-MyD88 inh: inhibitors of TLR9-MyD88 association in cells, primary screen, cell-based, CHO, BLA complementation, fluorescence | Toll-like receptor 9 (Homo sapiens) + Myeloid differentiation primary response protein … | CCF4 FRET ratio | inhibition, % at 4.98 µM | hit rate 0.21% among 340,000;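 active = inhibition above the mean over all tested compounds plus 3 SD, cut at about 21% in these data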;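 also: 0% = DMSO only wells and 100% = clavulanate BLA inhibitor control wells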
NOD2 RIPK2 PPI: NOD2-RIPK2 binding disruptors in cells, primary screen, fluorescence, CHO cells, BLA complementation. Receptor-interacting serine/threonine-protein kinase 2 (Homo sapiens), O43353. CCF4 ratio. inhibition, % at 4.98 µM. hit rate 0.38% among 360,000; in the data active = inhibition above about 21%;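 also: 0% = vehicle only and 100% = reference blocker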
rCAG binder: binders of r(CAG) RNA repeats, primary screen, biochemical, fluorescence; hit rate 1.3% among 370,000; r(CAG) RNA repeat, TO-PRO-1 dye displacement fluorescence; inhibition, % at 3 µM;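 active = inhibition above the plate cutoff, the mean of all test compounds on that plate plus 3 SD, cut at about 35% in these data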;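 also: 0% = DMSO alone and 100% = 100 µM mitoxantrone as full dye displacement; higher means more dye released from RNA so lower well fluorescence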
PRMT1 inh: PRMT1 methyltransferase inhibitors, primary screen, biochemical, fluorescence polarization; recombinant PRMT1, activity-based probe fluorescence polarization; inhibition, % at 2.79 µM; hit rate 1.3% among 370,000;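 active = inhibition above about 21% made by adding two undisclosed values, limit read from the data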
ABHD5 PLIN5 PPI: ABHD5-PLIN5 interaction inhibitors, primary screen, cell lysate, split luciferase complementation, luminescence; Perilipin-5 (Homo sapiens) + 1-acylglycerol-3-phosphate O-acyltransferase ABHD5 (Homo …; Split G. princeps luciferase complementation, 4 h; inhibition, % at 4 µM; hit rate 0.78% among 360,000; AID 602281, 2012;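 active = inhibition above the mean inhibition across every tested compound plus 3 SD, cut at about 22% in these data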;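 also: 0% = DMSO only wells and the 100% control is not disclosed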
PRMT1 inh conf: PRMT1 methyltransferase inhibitors, confirmation, biochemical, fluorescence polarization, triplicate. shares compounds with PRMT1 inh. recombinant His-PRMT1, activity-based probe fluorescence polarization. inhibition, % at 2.79 µM. hit rate 42% among 3,300;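 active = mean inhibition across replicates above the hit cutoff derived for the earlier primary screen, cut at about 22% in these data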
Numbers without * were called inactive; . = not tested or not shown; + = active, no number.

SMILES | TLR4-MyD88 BLA | TLR9-MyD88 inh | NOD2 RIPK2 PPI | rCAG binder | PRMT1 inh | ABHD5 PLIN5 PPI | PRMT1 inh conf
CC(C)CN(C(=O)CSc1nnnn1-c1ccccc1)c1c(N)n(CC(C)C)c(=O)[nH]c1=O | -1 | 1 | -16 | -6 | 3 | -2 | .
COc1cccc2c1C(=O)c1c(O)c3c(c(O)c1C2=O)CC(O)(C(=O)CO)CC3OC1CC(N(C)C)C(O)C(C)O1 (stereo not given) | . | 7 | 20 | -8 | 193* | 9 | 148*
S=C(N/N=C/c1ccco1)NC1CC2CCC1C2 (stereo not given) | . | -4 | -12 | 15 | 27* | 3 | 3
O=c1oc(-c2ccccc2)cc2ccccc12 | . | . | -12 | 3 | 0 | -9 | .
COc1ccc(C2=CSC3=C(C(=O)c4cccc(S(=O)(=O)N(C)C)c4)CCN23)cc1 | 10 | 3 | -1 | 9 | 28* | 4 | 27*
CCOC(=O)c1sc(NS(=O)(=O)c2ccc(C)cc2)nc1C | -14 | -2 | -3 | 30 | -1 | -3 | .
CC(=O)c1ccc(NC(=O)CSc2ccc3nnc(-c4cccnc4)n3n2)cc1 | 1 | 3 | -4 | 1 | 1 | -4 | .
O=C(Nc1ccccc1)Nc1nc2ncccn2c1-c1ccc(C(F)(F)F)cc1 | . | . | . | 4 | 3 | . | .
Cc1ccccc1-n1cnc2c(sc3nc(N4CCOCC4)c4c(c32)CCCC4)c1=O | . | -6 | -3 | 6 | 2 | -1 | .
COc1ccc(OC2(C)CCN(Cc3ccc(-c4ccccc4)o3)C2)cc1 (stereo not given) | . | . | 2 | 0 | 2 | 3 | .
O=C(O)CCCN1C(=O)/C(=C\c2ccc(-c3nc4ccccc4s3)o2)SC1=S | . | 12 | 6 | 27 | 49* | -5 | 12
C[n+]1c2n(c3ccccc31)N=C(c1ccc(Br)cc1)CS2 | 6 | -2 | -10 | 9 | 57* | -12 | 2
O=C(CSc1nc(NS(=O)(=O)c2ccccc2)cc(=O)[nH]1)Nc1ccccc1Cl | . | 1 | -5 | 13 | 29* | -14 | 16
COCCNC(=O)C1(C)CCN(C(=O)c2ccc3ccccc3n2)C1 (stereo not given) | . | . | -4 | -1 | 0 | 8 | .
Cc1c(CCC(=O)N[C@@H](CC(C)C)C(=O)O)c(=O)oc2cc3oc4c(c3cc12)CCCC4 | . | 4 | -3 | 29 | 3 | 3 | .
Cc1nn(-c2ccccc2Cl)c(Cl)c1/C=N/Nc1cccc(C(=O)O)c1 | 12 | -9 | -7 | 19 | 1 | -1 | .
O=C1CC(N2CCC(c3nc4ccccc4[nH]3)CC2)C(=O)N1c1cccc(F)c1 (stereo not given) | 1 | -6 | -10 | -2 | 43* | -1 | 9
CN(CCCN1CCOCC1)C(=O)c1cc(COc2ccc(F)cc2F)on1 | . | -14 | -5 | -1 | 29* | 0 | 2
COc1ccc(/C=C/S(=O)(=O)NCC(C)C)c(CNC(=O)OC(C)(C)C)c1 | . | . | . | 2 | 0 | . | .
CCOC(=O)C1=C(c2ccccc2)NC(SCC(=O)Nc2ccccc2C)=C(C#N)C1c1ccco1 (stereo not given) | 2 | -8 | 1 | 17 | 5 | -7 | .
CCOC(=O)CSC1=C(C#N)C(=O)NC(c2ccc(OC)cc2)S1 (stereo not given) | -3 | -2 | -8 | 5 | 35* | -5 | 7
CCc1ccccc1N1CSC2=C(C#N)C(c3ccccc3F)CC(=O)N2C1 (stereo not given) | -2 | -12 | 5 | 29 | 54* | -6 | 42*
O=C(NCc1ccco1)c1cccnc1-c1nc2ccccc2s1 | -12 | 3 | -2 | 7 | 42* | -4 | 46*
O=c1[nH]c(/C=C\c2cccnc2)c([N+](=O)[O-])c(=O)[nH]1 | -23 | 2 | 2 | 3 | 1 | 5 | .
Cc1ccc(CN2CC=CS2(=O)=O)cc1 | . | . | . | 3 | -3 | . | .
SMILES | TLR4-MyD88 BLA | TLR9-MyD88 inh | NOD2 RIPK2 PPI | rCAG binder | PRMT1 inh | ABHD5 PLIN5 PPI | PRMT1 inh conf
Clc1cccc(Cc2c(-c3ccco3)nc3c4ccccc4ccn23)c1 | . | . | 9 | 30 | 25* | 17 | 9
CCN(CC)S(=O)(=O)c1ccc2oc(C(=O)O)c(C)c2c1 | -15 | -7 | -8 | -2 | 1 | -2 | .
CCn1c2ccccc2c2cc(NC(=O)COC(=O)c3ccc(F)cc3F)ccc21 | . | . | . | 5 | -1 | . | .
CCCC(=O)OC12CCCN(C1)/C(=C/c1ccc(C#N)cc1)C2 (stereo not given) | . | . | . | 4 | -1 | . | .
O=C1c2ccccc2C(=O)N1Cc1ccco1 | -3 | 11 | 7 | 2 | -1 | 7 | .
NC(=O)c1ccc(NC(=O)COC(=O)/C=C/c2ccc(Br)o2)cc1 | . | 4 | -5 | 14 | 36* | -2 | 5
Cn1c(CC(=O)Nc2ccccc2F)nnc1SCC(=O)N1CCOCC1 | . | 8 | 3 | -3 | -4 | -1 | .
NC(=O)c1ccc(NC(=O)COC(=O)CC2Sc3ccccc3NC2=O)cc1 (stereo not given) | . | -4 | -5 | 4 | 5 | 8 | .
O=c1c2ccccc2nc(SCc2nnc(-c3ccccc3Br)o2)n1Cc1ccco1 | 15 | 4 | 7 | 6 | 69* | 3 | 58*
COc1ccc(C(C)=O)cc1COC(=O)C1CCN(C(=O)c2ccc(Cl)cc2)CC1 | . | -5 | 4 | -2 | + | 3 | 5
Cc1ccc(NC(=S)c2nc3ccccc3s2)cc1 | -2 | 4 | -2 | 1 | 1 | -17 | .
CCN(CC)c1ccc(SS(=O)(=O)O)cc1 | 5 | -11 | -10 | 4 | 75* | -28 | 83*
CN1CCN(C(=O)c2cc3c(c(-c4cccc(-c5cc6ccccc6o5)c4)n2)[C@H](CCO)N(S(=O)C(C)(C)C)C3)CC1 (stereo not given in full) | . | . | -16 | 3 | -4 | 9 | .
CCC(=O)Nc1ccc(N2CCN(S(C)(=O)=O)CC2)cc1 | -6 | -1 | -6 | 0 | -1 | -5 | .
O=c1c2c(-c3ccco3)csc2nc(SCc2cn3cccnc3n2)n1-c1ccccc1 | -5 | -5 | -4 | 27 | 37* | 48* | 1
NC(Cc1ccc(C(F)(F)F)cc1)c1csc(NC(=O)Nc2ccccc2Cl)n1 (stereo not given) | . | . | 0 | 14 | -4 | -16 | .
